# According to PubChem BioAssay:
# Several values for one entry are separate records, joined by “and”; a condition that tells them apart may be missing. Equal values may be shown once. Activity calls are given as the source filed them. Unless noted, no stated cut-off is given here; in the data, active means inhibition above about 80%; inactive means the rest.
# What was measured:
# [1] = system: Aerobactin synthetase IucA (Klebsiella pneumoniae); assay: inhibition of K. pneumoniae IucA enzyme – biochemical, Tocris library, absorbance (AID 1345561; call rule not given here;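 further: 100% = enzyme without compound and 0% = no enzyme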); conditions: purified IucA enzyme assay, absorbance (OD) read-out; stronger effect = lower value;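 tested at 8 µM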
# [2] = viability loss with induced miR-34 in A549 – imaging, A549 dox-inducible miR-34, nuclei and caspase counts, primary screen (AID 1347080;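 active means compounds whose cell count with miR-34 switched on is under 0.7 times the count with it off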); conditions: A549 miR-34 inducible, Hoechst nuclei count, 48 h
# [3] = MELAS cybrid and Rieske KO viability enhancers – cell-based, MELAS cybrids, Rieske KO mouse fibroblasts, CellTiter-Glo, primary screen (AID 1508586;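 active means mean z-score across replicates of 1.96 or higher in either the MELAS or the Rieske mutant cell line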;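 further: z relative to plate mean and SD of compound and empty wells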); conditions: low glucose
# [4] = galactose survival enhancers in mitochondrial complex I cybrids – cell-based, galactose medium, ATP luminescence, primary screen (AID 1645843;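 active means z-score of at least 1.8 in each of two replicates, scored against plate mean and spread of sample wells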;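 further: positive z means more ATP and so rescue of galactose-driven cybrid death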); conditions: complex I mutant cybrid cells, 72 h, stronger effect = higher value
# [5] = growth inhibition, single agent or in combination, cell-based, chromothripsis tumors, cisplatin or BGB combos (AID 1671449); conditions: LFS_MB_P medulloblastoma cells;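 further: cells exposed for 96 hours; 0% = vehicle DMSO and 100% = killing by high DMSO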
# [6] = growth inhibition, single agent and combos, cell-based, chromothripsis tumors, cisplatin or BGB combos (AID 1671450); conditions: HDN33 neuroblastoma cells, stronger effect = higher value;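 further: cells exposed to compound for four days; 0% = vehicle DMSO and 100% = cell killing by high DMSO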
# [7] = growth inhibition, single agents and combos, ICB984, cell-based, cisplatin or BGB combos, synergistic combos for chromothripsis tumors (AID 1671451; call rule not given here;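 further: cells exposed for 96 hours before readout; 0% = vehicle DMSO and 100% = killing by high DMSO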); conditions: ICB984 medulloblastoma cells, drug combinations, stronger effect = higher value
# [8] = growth inhibition, single agents and combos, LFS_MB_1R, cell-based, cisplatin or BGB combos, synergistic combos for chromothripsis tumors (AID 1671452); conditions: LFS_MB_1R medulloblastoma cells, stronger effect = higher value;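 further: cells exposed for 96 hours before readout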
# [9] = growth inhibition, single agents and combos, HTB85, cell-based, BGB or cisplatin IC20 combos, synergistic combos for chromothripsis tumors (AID 1671453); conditions: HTB85 osteosarcoma cells, drug combinations, stronger effect = higher value;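 further: cells exposed for 96 hours before readout; 0% = vehicle DMSO and 100% = high DMSO killing control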
# [10] = growth inhibition, single agents and combos, CRL2098, cell-based, BGB or cisplatin IC20 combos, synergistic combos for chromothripsis tumors (AID 1671454); conditions: CRL2098 osteosarcoma cells, drug combinations, stronger effect = higher value;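 further: cells exposed for 96 h before readout; 0% = vehicle DMSO and 100% = killing by high DMSO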
# [11] = growth inhibition, single agents and combos, HD-MB03, cell-based, BGB or cisplatin IC20 combos, synergistic combos for chromothripsis tumors (AID 1671455; in the data active means inhibition above about 83%;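 further: 0% = vehicle DMSO and 100% = high DMSO as cytotoxic control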); conditions: HD-MB03 medulloblastoma cells, stronger effect = higher value
# [12] = growth inhibition, single agents and combos, UWB1.289, cell-based, BGB or cisplatin combos, synergistic combos for chromothripsis tumors (AID 1671456); conditions: UWB1.289 ovarian carcinoma cells, stronger effect = higher value;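 further: cells exposed to compound for four days; 0% = vehicle DMSO and 100% = killing by high DMSO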
# [13] = growth inhibition, single agents and combos, LFS_MB_2R, cell-based, cisplatin combos, synergistic combos for chromothripsis tumors (AID 1671457); conditions: LFS_MB_2R medulloblastoma cells, stronger effect = higher value;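 further: cells exposed to compound for four days before readout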
# [14] = growth inhibition, MDA-MB-436, cell-based, BGB or cisplatin combos, synergistic combos for chromothripsis tumors (AID 1671458; call rule not given here;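 further: cells exposed for 96 hours; 0% = vehicle DMSO and 100% = killing by high DMSO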); conditions: MDA-MB-436 breast carcinoma growth inhibition, drug combinations, stronger effect = higher value
# [15] = UWB1.289_BRCA1 ovarian cancer growth, cell-based, BGB or cisplatin combinations (AID 1671459); conditions: UWB1.289 BRCA1 ovarian carcinoma, drug combinations, stronger effect = higher value
# [16] = drug combination toxicity in non-malignant astrocytes – cell-based, BGB or cisplatin IC20 combos, cytotoxicity control for chromothriptic childhood tumor combination screen (AID 1671460); conditions: Human astrocytes, viability inhibition, drug combinations, at 0.5 µM, stronger effect = higher value;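 further: cells exposed to compounds for 96 hours before viability readout; 0% = vehicle and 100% = killing control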
# [17] = BT084 cell growth, single and combined drugs, ICGC_MB145, cisplatin and BGB IC40 combos (AID 1671461); conditions: BT084 medulloblastoma cells, drug combinations, stronger effect = higher value;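 further: cells exposed to drugs for 96 hours; 0% = vehicle DMSO and 100% = high DMSO full killing control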
# [18] = RCMB18 cell growth, single agent and combined, cisplatin and BGB IC40 combos (AID 1671462); conditions: RCMB18 medulloblastoma cells, stronger effect = higher value;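 further: cells exposed to compound for four days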
# [19] = CRL1545 cell growth, single agent and combined, cisplatin and BGB IC20 combos (AID 1671464); conditions: CRL1545 osteosarcoma cells, stronger effect = higher value;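 further: cells exposed to compound for 96 hours before readout; 0% = vehicle DMSO and 100% = high DMSO killing control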
# [20] = chitosan synthesis blockers in C. neoformans – flow cytometry, Cibacron Brilliant Red staining (AID 1347148; call rule not given here;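 further: compound exposure lasted three days at 37 degrees C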); conditions: Cryptococcus neoformans chitosan, stronger effect = lower value; at 10 µM unless noted
# [21] = stronger effect = lower value, cell number ratio, induced over uninduced
# [22] = measured here: relative caspase fold change +Dox/-Dox
# [23] = measured here: total cells with miR-34 induction, stronger effect = lower value
# [24] = measured here: total cells without miR-34 induction
# [25] = MELAS cybrid survival, CellTiter-Glo 48 h, stronger effect = higher value
# [26] = Rieske KO mouse fibroblast survival, CellTiter-Glo 72 h
# [27] = measured here: combination with BGB IC40, at 0.05 µM
# [28] = measured here: with BGB IC20 combination, at 0.5 µM
# [29] = measured here: with cisplatin IC20 combination, at 0.5 µM
# [30] = measured here: combination with cisplatin, at 0.5 µM
# [31] = measured here: combination with cisplatin, at 5 µM
smiles,measurement,setting,value
O=C(COc1cccc2c(=O)[nH]ccc12)c1ccccc1,remaining activity,[1],129% (inactive)
same,fold change,[2]; [21],0.93 (inactive) and 0.917 (inactive)
same,fold change,[2]; [22],0.39 and 1.29
same,cell count,[2]; [23],8870 and 8400
same,cell count,[2]; [24],9530 and 9170
same,z-score,[3]; [25],-0.468 (inactive)
same,z-score,[3]; [26],0.438
same,z-score,[4],-0.28 (inactive)
same,inhibition,"[5]; at 0.5 µM, stronger effect = higher value",-16.5% (inactive)
same,inhibition,"[5]; measured here: combination with BGB IC20, at 0.005 µM",-16.8%
same,inhibition,"[5]; measured here: combination with BGB IC40, at 0.005 µM",-36.3%
same,inhibition,[5]; [27],-53.7%
same,inhibition,"[5]; measured here: combination with cisplatin, at 0.5 µM, stronger effect = higher value",-36.1%
same,inhibition,"[5]; measured here: combination with cisplatin, at 5 µM, stronger effect = higher value",-39.6%
same,inhibition,"[6]; BGB combo, at 5 µM",-30.5%
same,inhibition,[6]; at 0.5 µM,-19.3% (inactive)
same,inhibition,"[6]; cisplatin combo, at 5 µM",0.128%
same,inhibition,[6]; [28],-14.4%
same,inhibition,[6]; [29],-33.6%
same,inhibition,"[6]; single agent, at 5 µM",5.27%
same,inhibition,"[7]; BGB IC20 combo, at 0.005 µM",-2.15%
same,inhibition,"[7]; BGB IC40 combo, at 0.005 µM",-17.7%
same,inhibition,"[7]; BGB IC40 combo, at 0.05 µM",-10.1%
same,inhibition,[7]; at 0.5 µM,-21.4% (inactive)
same,inhibition,"[7]; cisplatin combo, at 0.05 µM",-14.1%
same,inhibition,"[7]; cisplatin combo, at 0.5 µM",-12.6%
same,inhibition,"[7]; cisplatin combo, at 5 µM",-29.1%
same,inhibition,"[7]; measured here: 5 uM single agent, at 5 µM",-6.87%
same,inhibition,[8]; at 0.5 µM,-3.67% (inactive)
same,inhibition,[8]; [27],3.04%
same,inhibition,[8]; [30],4.91%
same,inhibition,[8]; [31],-55.9%
same,inhibition,[9]; at 0.5 µM,-2.5% (inactive)
same,inhibition,"[9]; measured here: with BGB IC20, at 0.5 µM",-2.96%
same,inhibition,"[9]; measured here: with BGB IC20, at 5 µM",-14.8%
same,inhibition,"[9]; measured here: with cisplatin IC20, at 0.5 µM",-15.8%
same,inhibition,"[9]; measured here: with cisplatin IC20, at 5 µM",-9.52%
same,inhibition,"[9]; single agent, at 5 µM",-11.8%
same,inhibition,[10]; at 0.5 µM,-77.2% (inactive)
same,inhibition,"[10]; measured here: combination with BGB at IC20, at 0.5 µM",-43.7%
same,inhibition,"[10]; measured here: combination with cisplatin at IC20, at 0.5 µM",-122%
same,inhibition,[11]; at 0.5 µM,-12.7% (inactive)
same,inhibition,"[11]; measured here: combo with BGB at IC20, at 0.5 µM",-9.35%
same,inhibition,"[11]; measured here: combo with cisplatin at IC20, at 0.5 µM",-24.1%
same,inhibition,[12]; at 0.5 µM,-8.68% (inactive)
same,inhibition,"[12]; measured here: inhibition with BGB combination, at 0.05 µM",-22.4%
same,inhibition,"[12]; measured here: inhibition with cisplatin combination, at 0.05 µM",-23.8%
same,inhibition,[13]; at 0.5 µM,-15.2% (inactive)
same,inhibition,[13]; [30],-23.3%
same,inhibition,[13]; [31],-11.3%
same,inhibition,[14]; at 0.5 µM,-8.48% (inactive)
same,inhibition,"[14]; measured here: BGB combination, at 0.5 µM",-12.1%
same,inhibition,"[14]; measured here: BGB combination, at 5 µM",-20.7%
same,inhibition,"[14]; measured here: cisplatin combination, at 0.5 µM",-11.8%
same,inhibition,"[14]; measured here: cisplatin combination, at 5 µM",-15.5%
same,inhibition,"[15]; BGB combination, concentration series, at 5 µM",17.1%
same,inhibition,[15]; at 0.5 µM,-4.72% (inactive)
same,inhibition,"[15]; cisplatin combination, concentration series, at 5 µM",-1.24%
same,inhibition,[16],18.8% (inactive)
same,inhibition,[16]; measured here: combo with BGB IC20,3.19%
same,inhibition,[16]; measured here: combo with cisplatin IC20,27.2%
same,inhibition,[17]; at 0.5 µM,-16.5% (inactive)
same,inhibition,"[17]; cisplatin combination, at 0.5 µM",-34.9%
same,inhibition,"[17]; cisplatin combination, at 5 µM",-2.7%
same,inhibition,"[17]; measured here: BGB IC40 combination 0.05 uM, at 0.05 µM",-29.5%
same,inhibition,"[17]; single agent, at 5 µM",2.36%
same,inhibition,[18]; at 0.5 µM,-1.53% (inactive)
same,inhibition,"[18]; cisplatin combo, at 5 µM",-22.8%
same,inhibition,"[18]; measured here: BGB IC40 combination, at 0.05 µM",-14.7%
same,inhibition,[18]; [30],-4%
same,inhibition,"[18]; single agent, at 5 µM",-18.5%
same,inhibition,[19]; at 0.5 µM,-12.7% (inactive)
same,inhibition,[19]; [28],-33.3%
same,inhibition,[19]; [29],-4%
same,inhibition,"[19]; single agent, at 0.05 µM",2.29%
same,inhibition,"[19]; single agent, at 5 µM",-29.9%
CN(CCOc1ccc(CC(Nc2ccccc2C(=O)c2ccccc2)C(=O)O)cc1)c1ccccn1 (stereo not given),remaining activity,[1],103% (inactive)
same,fold change,[2]; [21],0.954 (inactive)
same,fold change,[2]; [22],1.08
same,cell count,[2]; [23],7420
same,cell count,[2]; [24],7780
same,z-score,[4],1.48 (inactive)
CC1c2ccccc2CN1CC1=NCCN1 (stereo not given),remaining activity,[1],111% (inactive)
same,fold change,[2]; [21],0.985 (inactive)
same,fold change,[2]; [22],0.732
same,cell count,[2]; [23],8400
same,cell count,[2]; [24],8530
same,z-score,[4],-0.515 (inactive)
COC(=O)C1=C(C)NC(C)=C([N+](=O)[O-])[C@H]1c1ccccc1C(F)(F)F,remaining activity,[1],113% (inactive)
same,fold change,[2]; [21],0.834 (inactive)
same,fold change,[2]; [22],1.13
same,cell count,[2]; [23],7130
same,cell count,[2]; [24],8550
same,fold fluorescence,[20],5.36 [at 140.3 µM] (inactive)
same,z-score,[4],-0.645 (inactive)
CCn1c(=O)n(C2=C(CO)CN(CC3CCCCCCC3)CC2)c2ccccc21,remaining activity,[1],102% (inactive)
same,fold change,[2]; [21],0.951 (inactive)
same,fold change,[2]; [22],1.46
same,cell count,[2]; [23],7150
same,cell count,[2]; [24],7510
same,z-score,[4],-0.665 (inactive)
O=C(CCCCCN1C(=O)c2cccc3cccc(c23)C1=O)NO,remaining activity,[1],87.2% (inactive)
same,fold change,[2]; [21],0.869 (inactive) and 1.23 (inactive)
same,fold change,[2]; [22],0.881 and 1.17
same,cell count,[2]; [23],1710 and 2290
same,cell count,[2]; [24],1970 and 1860
same,z-score,[3]; [25],1.18 (inactive)
same,z-score,[3]; [26],1.2
same,z-score,[4],-0.53 (inactive)
N[C@H](C(=O)O)c1ccc(C(=O)O)c(C(=O)O)c1,remaining activity,[1],126% (inactive)
same,fold change,[2]; [21],0.986 (inactive)
same,fold change,[2]; [22],0.559
same,cell count,[2]; [23],9860
same,cell count,[2]; [24],10000
same,z-score,[4],-0.145 (inactive)
